Source: PubChem BioAssay AID1159580 (chemical genetic matrix, 2015)
Among all 5,500 compounds or so, about 2,000 (36%) were called active. Inconclusive results (about 18%) are left out. Rule as the data show it: active = normalized growth mostly below about 0.91 (no sharp cut-off); inconclusive = no clear call, values can overlap the other calls; inactive = mostly above about 0.92. This is one part of the list.

Experiment: chemical genetic growth profiling, strain panel (AID 1159580);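 also: tested at 20 µM; growth read once vehicle control cultures reached saturation at 30 °C; 1 = growth at the plate median or of vehicle wells; lower values mean less growth of the strain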
Conditions: growth OD

Measured: normalized growth

NC1(C(=O)O)CCCC1
inactive: S. cerevisiae deletion strains, locus YJR075W, strain HOC1, active compounds read low 0.997 | S. cerevisiae deletion strains, locus YKL009W, strain mrt4, active compounds read low 0.993 | S. cerevisiae deletion strains, locus YKL068W, active compounds read low 1 | S. cerevisiae deletion strains, locus YKL085W, strain MDH1 (second series), active compounds read low 0.996 | S. cerevisiae deletion strains, locus YKL085W, strain MDH1, active compounds read low 0.996 | S. cerevisiae deletion strains, locus YKL160W, strain elf1, active compounds read low 1.02 | S. cerevisiae deletion strains, locus YKL190W, strain CNB1, active compounds read low 1.01 | S. cerevisiae deletion strains, locus YKR001C, strain vps1, active compounds read low 0.998 | S. cerevisiae deletion strains, locus YKR026C, strain gcn3, active compounds read low 1.02 | S. cerevisiae deletion strains, locus YKR091W, strain srl3, active compounds read low 1.01 | S. cerevisiae deletion strains, locus YLL001W, strain dnm1, active compounds read low 1.03 | S. cerevisiae deletion strains, locus YLL026W, active compounds read low 1.01 | S. cerevisiae deletion strains, locus YLL041C, strain sdh2, active compounds read low 1.02 | S. cerevisiae deletion strains, locus YLR027C, strain aat2, active compounds read low 1.02 | S. cerevisiae deletion strains, locus YLR039C, strain RIC1, active compounds read low 0.971 | S. cerevisiae deletion strains, locus YLR058C, strain SHM2, active compounds read low 1.01 | S. cerevisiae deletion strains, locus YLR102C, strain apc9, active compounds read low 1 | S. cerevisiae deletion strains, locus YLR113W, strain HOG1, active compounds read low 1.06 | S. cerevisiae deletion strains, locus YLR221C, strain rsa3, active compounds read low 0.994 | S. cerevisiae deletion strains, locus YLR258W, strain gsy2, active compounds read low 1.02 | S. cerevisiae deletion strains, locus YLR262C, strain YPT6 (second series), active compounds read low 1.04 | S. cerevisiae deletion strains, locus YLR262C, strain YPT6, active compounds read low 1.02 | S. cerevisiae deletion strains, locus YLR268W, strain sec22, active compounds read low 1.01 | S. cerevisiae deletion strains, locus YLR320W, strain mms22, active compounds read low 1.03 | S. cerevisiae deletion strains, locus YLR330W, strain CHS5, active compounds read low 1 | S. cerevisiae deletion strains, locus YLR342W, strain FKS1 (second series), active compounds read low 1 | S. cerevisiae deletion strains, locus YLR342W, strain FKS1, active compounds read low 1.02 | S. cerevisiae deletion strains, locus YLR357W, strain rsc2, active compounds read low 1.02 | S. cerevisiae deletion strains, locus YLR370C, strain arc18, active compounds read low 1.02 | S. cerevisiae deletion strains, locus YLR371W, strain rom2, active compounds read low 1 | S. cerevisiae deletion strains, locus YLR384C, strain iki3, active compounds read low 1.02 | S. cerevisiae deletion strains, locus YLR418C, strain cdc73, active compounds read low 0.992 | S. cerevisiae deletion strains, locus YML016C, strain PPZ1, active compounds read low 1 | S. cerevisiae deletion strains, locus YML032C, strain rad52, active compounds read low 0.995 | S. cerevisiae deletion strains, locus YML120C, strain ndi1, active compounds read low 1.03 | S. cerevisiae deletion strains, locus YML124C, strain tub3, active compounds read low 0.998 | S. cerevisiae deletion strains, locus YMR058W, strain fet3, active compounds read low 1.02 | S. cerevisiae deletion strains, locus YMR078C, strain ctf18, active compounds read low 0.998 | S. cerevisiae deletion strains, locus YMR125W, strain sto1, active compounds read low 1.05 | S. cerevisiae deletion strains, locus YMR129W, active compounds read low 1.02 | S. cerevisiae deletion strains, locus YMR205C, strain PFK2, active compounds read low 1.03 | S. cerevisiae deletion strains, locus YMR223W, strain ubp8, active compounds read low 1.01 | S. cerevisiae deletion strains, locus YMR231W, strain pep5, active compounds read low 1.02 | S. cerevisiae deletion strains, locus YMR307W, strain GAS1, active compounds read low 1.01 | S. cerevisiae deletion strains, locus YNL067W, strain RPL9B, active compounds read low 1 | S. cerevisiae deletion strains, locus YNL071W, strain lat1, active compounds read low 1.02 | S. cerevisiae deletion strains, locus YNL128W, strain TEP1, active compounds read low 1.02 | S. cerevisiae deletion strains, locus YNL183C, strain NPR1, active compounds read low 0.946 | S. cerevisiae deletion strains, locus YNL209W, strain ssb2, active compounds read low 1.01 | S. cerevisiae deletion strains, locus YNL233W, strain BNI4, active compounds read low 0.991 | S. cerevisiae deletion strains, locus YNL248C, strain rpa49, active compounds read low 1 | S. cerevisiae deletion strains, locus YNL250W, strain rad50, active compounds read low 1.02 | S. cerevisiae deletion strains, locus YNL271C, strain bni1, active compounds read low 0.998 | S. cerevisiae deletion strains, locus YNL298W, strain CLA4, active compounds read low 1.01 | S. cerevisiae deletion strains, locus YNL307C, strain MCK1, active compounds read low 0.996 | S. cerevisiae deletion strains, locus YNL322C, strain KRE1 (second series), active compounds read low 1.01 | S. cerevisiae deletion strains, locus YNL322C, strain KRE1, active compounds read low 1.01 | S. cerevisiae deletion strains, locus YNR049C, strain mso1, active compounds read low 1.01 | S. cerevisiae deletion strains, locus YNR052C, strain pop2, active compounds read low 1.01 | S. cerevisiae deletion strains, locus YOL006C, strain TOP1, active compounds read low 0.987 | S. cerevisiae deletion strains, locus YOL012C, strain htz1 0.665 | S. cerevisiae deletion strains, locus YOL147C, strain pex11, active compounds read low 0.993 | S. cerevisiae deletion strains, locus YOR001W, strain rrp6, active compounds read low 1.03 | S. cerevisiae deletion strains, locus YOR061W, strain CKA2, active compounds read low 1.01 | S. cerevisiae deletion strains, locus YOR069W, strain VPS5, active compounds read low 1.01 | S. cerevisiae deletion strains, locus YOR070C, strain gyp1, active compounds read low 1.02 | S. cerevisiae deletion strains, locus YOR080W, strain dia2, active compounds read low 1.02 | S. cerevisiae deletion strains, locus YOR083W, strain WHI5, active compounds read low 1.03 | S. cerevisiae deletion strains, locus YOR106W, strain vam3, active compounds read low 1.02 | S. cerevisiae deletion strains, locus YOR136W, strain idh2, active compounds read low 0.998 | S. cerevisiae deletion strains, locus YOR144C, strain elg1, active compounds read low 0.997 | S. cerevisiae deletion strains, locus YOR184W, strain ser1, active compounds read low 0.996 | S. cerevisiae deletion strains, locus YOR231W, strain MKK1, active compounds read low 1.04 | S. cerevisiae deletion strains, locus YOR265W, strain rbl2, active compounds read low 1.01 | S. cerevisiae deletion strains, locus YOR270C, strain vph1, active compounds read low 1.07 | S. cerevisiae deletion strains, locus YOR290C, strain snf2, active compounds read low 1.02 | S. cerevisiae deletion strains, locus YOR316C, strain cot1, active compounds read low 1 | S. cerevisiae deletion strains, locus YPL051W, strain arl3, active compounds read low 1.03 | S. cerevisiae deletion strains, locus YPL055C, strain LGE1, active compounds read low 1.03 | S. cerevisiae deletion strains, locus YPL078C, strain atp4, active compounds read low 1.04 | S. cerevisiae deletion strains, locus YPL106C, strain sse1, active compounds read low 1.02 | S. cerevisiae deletion strains, locus YPL240C, strain hsp82, active compounds read low 1.01 | S. cerevisiae deletion strains, locus YPL256C, strain CLN2, active compounds read low 1.04 | S. cerevisiae deletion strains, locus YPR119W, strain clb2, active compounds read low 0.998 | S. cerevisiae deletion strains, locus YPR141C, strain kar3, active compounds read low 0.991 | S. cerevisiae deletion strains, locus YPR163C, strain tif3, active compounds read low 1 | S. cerevisiae deletion strains, locus YPR167C, strain met16, active compounds read low 0.992 | S. cerevisiae deletion strains, strain wtn01, active compounds read low 0.994 | S. cerevisiae strains, strain wild type, active compounds read low 1.01
